Source: PubChem BioAssay (NCI)
About 83,000 compounds went through this panel and 20% of them were active in at least one assay; those are over-represented in the sample as a whole.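 The test compound was applied at a single concentration to cells in 96-well plates for 48 hours, and percent growth was recorded.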 Activity calls are given as the source filed them. The calls were made as follows: active = growth percent below 10; inactive = the rest.

How the values were obtained:
Test in all cases: NCI-60 one-dose screen, 48 h (100 = growth as untreated, 0 = no growth, -100 = all killed)
Settings in all cases: 10 µM unless noted
[1] = tested on: T-47D breast
[2] = tested on: BT-549 breast
[3] = tested on: MDA-MB-435 melanoma
[4] = tested on: SW-620 colon
[5] = tested on: MCF7 breast
[6] = tested on: HCT-116 colon
[7] = tested on: HCC-2998 colon
[8] = tested on: KM12 colon

Measured: growth

CNC(=O)c1cc(Cn2nc(C)c(NC(=O)Nc3ccc(Cl)c(C(F)(F)F)c3)c2C)ccn1
inactive: [1] 85% | [2] 98.6% | [3] 100% | [4] 111% | [5] 93.8% | [6] 86.7% | [7] 105% | [8] 106%

Cc1c(C(=O)NCCC(=O)NO)sc2ncnc(Nc3ccc(NC(=O)Nc4cccc(C(F)(F)F)c4)cc3)c12
inactive: [1] 101% | [2] 137% | [3] 103% | [4] 104% | [5] 89.2% | [6] 108% | [7] 112% | [8] 100%

Nc1c(C(=O)Nc2cccc3cnccc23)sc2nc3c(cc12)CN(Cc1ccccc1)CC3
inactive: [1] 102% | [2] 100% | [3] 108% | [4] 104% | [5] 96.5% | [6] 100% | [7] 115% | [8] 102%

COC(=O)C1=C(C(=O)ON)C2C=CC1(C(Cc1ccccc1)Nc1ccccc1)O2 (stereo unspecified)
active: [1] -51.1% | [4] -60% | [6] -73.8%
inactive: [2] 106% | [3] 94.5% | [5] 83.3% | [7] 93.6% | [8] 103%

COc1ccc(-c2nc([C@@H](C)Sc3nc(N)cc(N)n3)c(C)s2)cc1OCCN1CCOCC1
inactive: [1] 99.5% | [2] 96.1% | [3] 110% | [4] 107% | [5] 101% | [6] 103% | [7] 83.9% | [8] 104%

COc1cc(/C(C)=C(\c2ccc(Cl)cc2)c2ccc(OCCN3CCCC3)cc2)ccc1F
inactive: [1] 55.1% | [2] 79.1% | [3] 51.3% | [4] 43.2% | [5] 26.5% | [6] 39.2% | [7] 57.4% | [8] 36.7%

O=C1Nc2cc(Cl)ccc2/C1=C\c1c(-c2ccc(F)cc2)nc2ccccn12
inactive: [1] 24.2% | [2] 21.6% | [7] 31.5%
active: [3] -55% | [4] 9.82% | [5] 2.1% | [6] -80.1% | [8] -1.1%

Cn1cc(-c2csc(-c3c[nH]c4ccccc34)n2)c2ccnc(Cl)c21
inactive: [1] 18.4% | [2] 93.8% | [3] 75.7% | [4] 41.7% | [5] 30.3% | [6] 59.4% | [7] 92.4% | [8] 58.9%

OC(c1cccc(C(F)(F)F)c1)c1cnccc1NC1CCCCC1 (stereo unspecified)
inactive: [1] 49.1% | [2] 93.5% | [3] 86.6% | [4] 77.6% | [5] 71.4% | [6] 51.1% | [8] 80.8%
active: [7] -11.3%

CC(=O)[C@@H]1CC[C@]2(C(N)=O)CC[C@]3(C)[C@H](CC[C@@H]4[C@@]5(C)CCCNC(C)(C)[C@@H]5CC[C@]43C)[C@@H]12
inactive: [1] 93.9% | [2] 87.1% | [3] 83.9% | [4] 90.4% | [5] 72.1% | [6] 65.1% | [7] 92% | [8] 90.5%

O=C1Nc2ccc(F)cc2/C1=C\c1c(-c2ccccc2)nc2ccccn12
inactive: [1] 61.8% | [2] 65.9% | [4] 49.8% | [5] 61.3% | [6] 63.8% | [7] 93.3% | [8] 45.7%
active: [3] -10.1%

C/C=C(\C)C(=O)NC1=CC[C@@]2(C)C(=CCC3C2CC[C@@]2(C)C3CC[C@@H]2C(C)N(C)C)C1=O (stereo partly specified)
active: [3] -2.62% | [4] -11%
inactive: [1] 46.7% | [2] 37.6% | [5] 10.3% | [6] 10.4% | [7] 31.3% | [8] 19.6%

CCNC(=O)Oc1ccc(/C(=C(\C)c2ccccc2)c2ccc(OCCCN(C)C)cc2)cc1
inactive: [1] 45.6% | [2] 70.7% | [3] 69.6% | [4] 94.5% | [5] 27% | [6] 48.8% | [8] 65.8%

COc1ccc(/C=C/c2nc(Nc3ccc(S(=O)(=O)Nc4nc(C)cc(C)n4)cc3)c3ccccc3n2)cc1
inactive: [1] 49.1% | [2] 87.9% | [3] 60.6% | [4] 61.1% | [5] 42.2% | [6] 66.4% | [8] 47.5%

CCCCNC(=O)Oc1ccc(/C(=C(\C)c2ccccc2)c2ccc(OCCN3CCCCC3)cc2)cc1
inactive: [1] 31.6% | [2] 62% | [3] 67.8% | [4] 60.8% | [5] 22.5% | [6] 42.8% | [7] 79% | [8] 52.1%

COc1cccc2c1c1nc3cc(C)c(C)cc3nc1n2CCN(C)C
active: [5] 4.64%
inactive: [1] 30.1% | [2] 68.8% | [3] 31.3% | [4] 12.6% | [6] 14.4% | [7] 44.6% | [8] 29.2%

CCCCOc1ccc(/C=N/Nc2cc(C)nc3ccc(Br)cc23)cc1
inactive: [1] 82.5% | [2] 99%
active: [3] -4.43% | [4] -70.5% | [5] -52.1% | [6] -69.6% | [7] -53.9% | [8] -4.11%

COc1cc2nc(-c3ccc(Cl)cc3)cc(OCCCN3CCCC3)c2cc1OC
inactive: [1] 32% | [2] 37.3% | [4] 30.4% | [5] 48.1% | [6] 23.4% | [8] 41.4%
active: [3] -7.23%

CCCCCN1C=C/C(=C\C(=O)N2CCCc3ccccc32)c2ccccc21
inactive: [1] 68.2% | [2] 79.7% | [3] 97% | [4] 88.8% | [5] 91% | [6] 66.5% | [8] 90.4%

COc1cc2c(c(OC)c1OC)-c1ccc(NNC(=S)N(Cc3cccc(C[N+](Cc4cccc(CNC56CC7CC(CC(C7)C5)C6)c4)(Cc4cccc(CNC56CC7CC(CC(C7)C5)C6)c4)Cc4cccc(CN(C(=S)NNc5ccc6c(cc5=O)[C@@H](NC(C)=O)CCc5cc(OC)c(OC)c(OC)c5-6)C56CC7CC(CC(C7)C5)C6)c4)c3)C34CC5CC(CC(C5)C3)C4)c(=O)cc1[C@@H](NC(C)=O)CC2 (stereo partly specified)
active: [2] -4.6% | [3] -9.46% | [4] 3.6% | [5] -24.6% | [6] -54.6% | [8] 4.25%
inactive: [1] 51.8%

Cc1ccc(NS(=O)(=O)c2ccc(-c3cnc(C4CC4)o3)cc2)cc1C(F)(F)F
active: [3] -4.02%
inactive: [1] 55.1% | [2] 63.8% | [4] 37.2% | [5] 26.6% | [6] 41.1% | [7] 84.1% | [8] 38.6%

COc1cccc(-c2ccc3c(c2)NC(=O)/C3=C\c2ccc[nH]2)c1
active: [3] 8.7% | [8] 9.35%
inactive: [1] 13.6% | [2] 36.6% | [4] 25.1% | [5] 11.3% | [6] 23.5% | [7] 25.4%

Cc1cc2cc3ccc(N(C)C)cc3nc2cc1N
active: [1] -9.44% | [3] 5.71% | [4] -37.9% | [5] -4.08% | [6] -20% | [8] -20.7%
inactive: [2] 20.7%

CCNC(=O)Oc1ccc(/C(=C(\C)c2ccccc2)c2ccc(OCCN(CC)CC)cc2)cc1
inactive: [1] 46.3% | [2] 76.1% | [3] 71% | [4] 82.6% | [5] 28.8% | [6] 55.7% | [8] 72.1%

O=[N+]([O-])c1ccc(NC(=S)N/N=C/c2cc3ccccc3n3nnnc23)cc1
inactive: [1] 46.5% | [2] 80.4% | [3] 82.4% | [4] 24.4% | [5] 13.8% | [6] 61.3% | [7] 54% | [8] 66.9%

CCCCCOc1ccc(/C=N/Nc2cc(C)nc3ccc(Cl)cc23)cc1
inactive: [1] 68.6% | [2] 103%
active: [3] -75.6% | [4] -73.8% | [5] -73.6% | [6] -64.5% | [8] -84.6%

Cc1nc2ccc(Cl)cn2c1-c1nnc(SCc2ccc([N+](=O)[O-])cc2)o1
inactive: [1] 79.8% | [2] 12.9% | [3] 61.2% | [4] 76.1% | [5] 55.2% | [6] 58.4% | [7] 83.5% | [8] 72.9%

CCC(=O)Oc1ccc(/C(=C(\C)c2ccccc2)c2ccc(OCCN3CCCCC3)cc2)cc1
inactive: [1] 34.3% | [2] 82.6% | [3] 81.4% | [4] 87.1% | [5] 24.2% | [6] 60.9% | [7] 65.2% | [8] 65%
